# Results filed as inconclusive are left out. A call without a number means that no potency is given here. A number with no mark means an inactive call. The source made the active and inactive calls. The call rests on the fitted dose curve; in most records, active means well fitted curve in the direction sought with a large enough effect; inconclusive means small, poorly fitted or top-dose-only effect, or another doubt; inactive means no such curve, though single readings can be large; an effect the other way counts as inactive or inconclusive.
# Legend:
# [1] = qHTS of pediatric cancer cell lines to identify multiple opportunities for drug repurposing: Primary screen for Rh18 cells (AID 1347102); further: nearly all actives have a fitted effect of over 65% in size
# How it was run: (§1)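 Cells (500-1,000/well) rested 5 h, then received compounds for 48 h; metabolically active cells were measured by CellTiter-Glo luminescence. Final concentrations spanned up to 46 µM (MIPE, 11-point) or 0.59 nM-46 µM (NPC, 8-point) in primary screens, 11-point in follow-ups.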
# [2] = qHTS of pediatric cancer cell lines to identify multiple opportunities for drug repurposing: Primary screen for RD cells (AID 1347104); further: nearly all actives have a fitted effect of over 55% in size; further: potency means the concentration at half of the fitted maximal effect
# How it was run: (§2)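 Plated cells (500-1,000 per well, growth media) were allowed to settle for 5 hours, treated with compound dilutions for 48 hours, then lysed with CellTiter-Glo for 15 min at room temperature before luminescence reading.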
# [3] = qHTS of pediatric cancer cell lines to identify multiple opportunities for drug repurposing: Primary screen for MG 63 (6-TG R) cells (AID 1347105); further: nearly all actives have a fitted effect of over 50% in size; further: potency means the concentration at half of the fitted maximal effect
# How it was run: as §2
# [4] = qHTS of pediatric cancer cell lines to identify multiple opportunities for drug repurposing: Primary screen for control Hh wild type fibroblast cells (AID 1347106); further: nearly all actives have a fitted effect of over 55% in size; further: potency means the concentration at half of the fitted maximal effect;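 on activity change, negative = cytotoxic: a drop in luminescence marks cytotoxicity and a rise apparent proliferation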
# How it was run: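 Viability after 48 h compound treatment at 37C, 500-1,000 cells/well, read as ATP luminescence with CellTiter-Glo. Primary screens used 11-point (MIPE, 0.78 nM-46 µM) or 8-point (NPC, 0.59 nM-46 µM) final concentrations; follow-up screens used 11-point dilutions.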
# [5] = qHTS of pediatric cancer cell lines to identify multiple opportunities for drug repurposing: Primary screen for Rh30 cells (AID 1347107); further: nearly all actives have a fitted effect of over 75% in size
# How it was run: as §1
# [6] = qHTS of pediatric cancer cell lines to identify multiple opportunities for drug repurposing: Primary screen for Rh41 cells (AID 1347108); further: nearly all actives have a fitted effect of over 70% in size; further: potency means the concentration at half of the fitted maximal effect;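 on activity change, negative = cytotoxic: luminescence drop marks cytotoxic hits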
# How it was run: as §2
# [7] = qHTS of pediatric cancer cell lines to identify multiple opportunities for drug repurposing: Primary screen for OHS-50 cells (AID 1347103); further: nearly all actives have a fitted effect of over 40% in size; further: potency means the concentration at half of the fitted maximal effect
# How it was run: as §1
# [8] = qHTS of pediatric cancer cell lines to identify multiple opportunities for drug repurposing: Confirmatory screen for BT-12 cells (AID 1347112); further: nearly all actives have a fitted effect of over 55% in size; further: potency means the concentration at half of the fitted maximal effect
# How it was run: as §1
# [9] = qHTS of pediatric cancer cell lines to identify multiple opportunities for drug repurposing: Confirmatory screen for DAOY cells (AID 1347114); further: nearly all actives have a fitted effect of over 65% in size; further: potency means the concentration at half of the fitted maximal effect
# How it was run: (§3)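 Viability measured as metabolically active cells via CellTiter-Glo luminescence following 48 hours of compound exposure, 11-point dilutions in confirmatory testing. 500-1,000 cells/well plated 5 hours before dosing; controls were DMSO and 2.3 µM bortezomib.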
# [10] = qHTS of pediatric cancer cell lines to identify multiple opportunities for drug repurposing: Confirmatory screen for control Hh wild type fibroblast cells (AID 1347121); further: nearly all actives have a fitted effect of over 70% in size
# How it was run: as §1
# [11] = qHTS of pediatric cancer cell lines to identify multiple opportunities for drug repurposing: Confirmatory screen for A673 cells (AID 1347110);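 further: potency means the concentration at half of the fitted maximal effect; cells exposed to compound for 48 h before the viability read; nearly all actives have a fitted effect of over 65% in size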
# How it was run: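 A673 cells at 500-1,000 cells/well were dosed 5 h after plating, in dilution series up to 46 uM final; primary runs used 8 or 11 points and confirmatory runs used 11 points. Viability was read by CellTiter-Glo luminescence after 48 h, against DMSO and 2.3 uM bortezomib controls.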
# [12] = qHTS of pediatric cancer cell lines to identify multiple opportunities for drug repurposing: Confirmatory screen for SK-N-MC cells (AID 1347111);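 further: cells exposed to compound for 48 h before the readout; nearly all actives have a fitted effect of over 70% in size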; further: potency means the concentration at half of the fitted maximal effect
# How it was run: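 Seed 500-1,000 cells/well; rest 5 h at 37 degrees C. Pin-transfer compounds, 11-point titration. Incubate 48 h. Add CellTiter-Glo, 15 min RT, read luminescence.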
# [13] = qHTS of pediatric cancer cell lines to identify multiple opportunities for drug repurposing: Confirmatory screen for LAN-5 cells (AID 1347113); further: nearly all actives have a fitted effect of over 65% in size; further: potency means the concentration at half of the fitted maximal effect
# How it was run: as §1
# [14] = qHTS of pediatric cancer cell lines to identify multiple opportunities for drug repurposing: Confirmatory screen for NB-EBc1 cells (AID 1347115);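 further: cells exposed to compound for 48 h before the viability read; nearly all actives have a fitted effect of over 45% in size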; further: potency means the concentration at half of the fitted maximal effect
# How it was run: as §1
# [15] = qHTS of pediatric cancer cell lines to identify multiple opportunities for drug repurposing: Confirmatory screen for BT-37 cells (AID 1347117); conditions: BT-37 pediatric cancer cells, viability; activity change, negative = cytotoxic: at 45.9 µM (top of the series); further: nearly all actives have a fitted effect of over 55% in size; further: potency means the concentration at half of the fitted maximal effect
# How it was run: as §1
# [16] = qHTS of pediatric cancer cell lines to identify multiple opportunities for drug repurposing: Confirmatory screen for TC32 cells (AID 1347118); further: potency means the concentration at half of the fitted maximal effect
# How it was run: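 Luminescent ATP read-out (CellTiter-Glo) of metabolically active TC32 cells after 48 h exposure. Concentration-response curves came from 11-point (MIPE, 0.78 nM–46 µM) or 8-point (NPC, 0.59 nM–46 µM) primary titrations; follow-up used 11 points.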
# [17] = qHTS of pediatric cancer cell lines to identify multiple opportunities for drug repurposing: Confirmatory screen for NB1643 cells (AID 1347109); further: nearly all actives have a fitted effect of over 45% in size; further: potency means the concentration at half of the fitted maximal effect
# How it was run: as §1
# [18] = qHTS of pediatric cancer cell lines to identify multiple opportunities for drug repurposing: Confirmatory screen for MG 63 (6-TG R) cells (AID 1347119); further: nearly all actives have a fitted effect of over 55% in size; further: potency means the concentration at half of the fitted maximal effect
# How it was run: as §1
# [19] = qHTS of pediatric cancer cell lines to identify multiple opportunities for drug repurposing: Confirmatory screen for SJ-GBM2 cells (AID 1347116); further: nearly all actives have a fitted effect of over 60% in size
# How it was run: as §3
smiles,measurement,setting,value
OCCN1C[C@H](O)[C@@H](O)[C@H](O)[C@@H]1CO,Potency,[1],inactive
same,Potency,[2],inactive
same,Potency,[3],inactive
same,Potency,[4],inactive
same,Potency,[5],inactive
same,Potency,[6],inactive
Cn1cnc2c(F)c(Nc3ccc(Br)cc3F)c(C(=O)NOCCO)cc21,Potency,[1],inactive
same,Potency,[7],inactive
same,Potency,[3],inactive
same,Potency,[4],inactive
same,Potency,[5],inactive
same,Potency,[6],inactive
N#Cc1ccc(COC[C@H]2O[C@@H](n3c(NCc4ccc(Cl)c(Cl)c4)nc4c(N)ncnc43)[C@@H](O)[C@@H]2O)cc1,Potency,[7],6.85 µM (active)
same,Potency,[3],inactive
same,Potency,[4],inactive
C=CC[C@@H]1C=C(C)C[C@H](C)C[C@H](OC)[C@H]2O[C@@](O)(C(=O)C(=O)N3CCCC[C@H]3C(=O)O[C@H](C(C)=C[C@@H]3CC[C@H](O)[C@H](OC)C3)[C@@H](C)[C@@H](O)CC1=O)[C@@H](C)C[C@@H]2OC,Potency,[4],inactive
CCc1cnn2c(NCc3ccc[n+]([O-])c3)cc(N3CCCC[C@@H]3CCO)nc12,Potency,[7],0.0343 µM (active)
same,Potency,[2],0.0332 µM (active)
same,Potency,[5],inactive
same,Potency,[6],0.0743 µM (active)
same,Potency,[8],inactive
same,Potency,[9],inactive
same,Potency,[10],inactive
CCC(C=C[C@@H]1OC(=O)C=C[C@H]1C)=C[C@H](C)CC=CC(C)=C[C@@H](C)C(=O)[C@@H](C)[C@H](O)[C@@H](C)CC(C)=CC(=O)O,Potency,[7],0.128 µM (active)
same,Potency,[2],0.0782 µM (active)
same,"activity change, negative = cytotoxic",[5],-1.27% [at 1.86 µM]
same,Potency,[6],0.0247 µM (active)
same,Potency,[11],0.0322 µM (active)
same,Potency,[12],0.0064 µM (active)
same,Potency,[8],0.0161 µM (active)
same,Potency,[13],0.0051 µM (active)
same,Potency,[9],0.0128 µM (active)
same,Potency,[14],0.0361 µM (active)
same,Potency,[15],0.0057 µM (active)
same,Potency,[16],0.0144 µM (active)
N#CC(=Cc1ccc(O)c(O)c1)C(=O)NCc1ccccc1,Potency,[1],inactive
same,Potency,[4],inactive
CC(N[C@H]1CCCC[C@H]1NC(=O)c1ccc(Cl)cc1)c1cccc2ccccc12 (some centres not stated),Potency,[7],6.11 µM (active)
same,Potency,[2],2.64 µM (active)
same,Potency,[4],inactive
same,Potency,[5],inactive
same,Potency,[17],20.8 µM (active)
same,Potency,[11],16.5 µM (active)
same,Potency,[12],2.61 µM (active)
same,Potency,[13],14.7 µM (active)
same,Potency,[15],23.3 µM (active)
same,Potency,[16],5.85 µM (active)
same,Potency,[18],23.3 µM (active)
CC1=C(C(=O)Nc2cc3cn[nH]c3cc2F)C(c2ccc(Cl)cc2F)N=C(c2ccnc(Cl)c2)N1 (configuration not stated),Potency,[2],inactive
same,Potency,[5],inactive
Cc1coc2c1C(=O)C(=O)c1c-2ccc2c(C)cccc12,Potency,[7],inactive
same,Potency,[3],inactive
Cc1ccc(-n2[nH]c(C)c(N=Nc3cccc(-c4cccc(C(=O)O)c4)c3O)c2=O)cc1C,Potency,[7],17.4 µM (active)
same,Potency,[3],21.1 µM (active)
same,Potency,[4],inactive
same,Potency,[6],18.7 µM (active)
CCCCCN=C(N)NN=Cc1c[nH]c2ccc(OC)cc12,Potency,[7],9.68 µM (active)
same,Potency,[2],18.7 µM (active)
same,Potency,[4],inactive
N#Cc1c(C2CCNCC2)cc(-c2c(O)cccc2OCC2CC2)nc1N,Potency,[7],15.3 µM (active)
same,Potency,[2],16.6 µM (active)
same,Potency,[4],inactive
same,Potency,[6],14.8 µM (active)
same,Potency,[12],inactive
same,Potency,[9],16.5 µM (active)
same,Potency,[14],inactive
same,Potency,[16],inactive
same,Potency,[10],inactive
O=c1c(O)c(-c2ccc(O)c(O)c2)oc2cc(O)ccc12,Potency,[7],21.7 µM (active)
same,Potency,[3],inactive
CS[C@H]1SC[C@@H]2C(=O)N(C)[C@H](C(C)C)C(=O)OC[C@H](NC(=O)c3cnc4ccccc4n3)C(=O)N[C@H](C)C(=O)N(C)[C@@H]1C(=O)N(C)[C@H](C(C)C)C(=O)OC[C@H](NC(=O)c1cnc3ccccc3n1)C(=O)N[C@H](C)C(=O)N2C,Potency,[7],0.0122 µM (active)
same,Potency,[2],0.003 µM (active)
same,Potency,[3],0.0187 µM (active)
same,Potency,[5],inactive
same,Potency,[17],inactive
same,Potency,[11],0.0059 µM (active)
same,Potency,[12],13.1 µM (active)
same,Potency,[13],inactive
same,Potency,[9],0.0147 µM (active)
same,Potency,[14],inactive
same,Potency,[19],inactive
same,"activity change, negative = cytotoxic",[15],1.7% (active)
same,Potency,[18],inactive
same,Potency,[10],inactive
NS(=O)(=O)OC[C@@H]1C[C@@H](n2ccc3c(N[C@H]4CCc5ccccc54)ncnc32)C[C@H]1O,Potency,[7],inactive
same,Potency,[2],0.833 µM (active)
same,Potency,[4],6.62 µM (active)
same,Potency,[6],1.87 µM (active)
same,Potency,[17],inactive
same,Potency,[11],14.7 µM (active)
same,Potency,[12],inactive
same,Potency,[14],inactive
same,Potency,[19],inactive
same,Potency,[15],inactive
same,Potency,[16],inactive
same,Potency,[18],inactive
same,Potency,[10],inactive
O=[N+]([O-])c1cn2c(n1)OC[C@@H](OCc1ccc(OC(F)(F)F)cc1)C2,Potency,[2],inactive
same,Potency,[3],inactive
same,Potency,[4],inactive
same,Potency,[5],inactive
CN(CC(=O)N(Cc1ccc(C2CCCCC2)cc1)c1ccc(C(=O)O)c(O)c1)S(=O)(=O)c1c(F)c(F)c(F)c(F)c1F,Potency,[7],21.7 µM (active)
same,Potency,[2],37.2 µM (active)
same,Potency,[4],inactive
same,Potency,[6],23.5 µM (active)
same,Potency,[17],26.1 µM (active)
same,Potency,[11],13.1 µM (active)
same,Potency,[8],inactive
same,Potency,[14],inactive
same,Potency,[19],inactive
same,Potency,[15],26.1 µM (active)
same,Potency,[16],26.1 µM (active)
same,Potency,[18],20.8 µM (active)
same,Potency,[10],inactive
C=CC(=O)Nc1cc(NC(=O)c2ccc(C)c(NC(=O)c3ccno3)c2)cc(C(F)(F)F)c1,Potency,[2],33.2 µM (active)
same,Potency,[6],20.9 µM (active)
O=C(Nc1nnc(-c2ccco2)o1)c1cc(-c2ccccc2)nc2ccccc12,Potency,[7],30.6 µM (active)
same,Potency,[3],14.8 µM (active)
same,Potency,[4],inactive
Cc1cc(C(=O)NOCCO)c(Nc2ccc(I)cc2F)n(C)c1=O,Potency,[1],inactive
same,Potency,[4],inactive
same,Potency,[6],inactive

# Source: PubChem BioAssay (NCATS)
